Test results: PubChem BioAssay (NCATS)
Records with an inconclusive call do not appear. The source made the active and inactive calls. Calls come from the whole dose curve; as a rule, active = well fitted inhibition curve with a large enough effect; inconclusive = small, poorly fitted or top-dose-only effect; inactive = no such curve, though single readings can be large or run the other way.

Test: qHTS for ATAD5 Antagonist screened against the NCATS CANVASS Library (AID 1347370); note: nearly all actives have a fitted effect of over 65% in size
Details: HEK293T-ATAD5-luc, 5-FUrd stimulated, luminescence, 16 h; series mostly up to 46.1 µM; activity change, negative = inhibition: at the top concentration
Text: Natural products and their derivatives continue to be wellsprings of nascent therapeutic potential. However, many laboratories have limited resources for biological evaluation, leaving their previously isolated or synthesized compounds largely or completely untested. To address this issue, the Canvass library of natural products was assembled (https://tripod.nih.gov/canvass), in collaboration with academic and industry researchers, for quantitative high-throughput screening (qHTS) across a diverse set of cell-based and biochemical assays. The pure (>85% purity by liquid chromatography/mass spectrometry [LC/MS]) Canvass library of 346 natural products were submitted by 45 academic laboratories and companies around the world. We collected pure natural products to circumvent deconvolution and structure elucidation due to time and resource limitations. The library was formatted into 1536-well plates and evaluated in 50 qHTS (in an 11-pnt concentration series) bioassays with broad scope of disease-relevant mechanisms. The resulting data set from 50 different assays was then systematically analyzed to identify overall trends and specific natural products with interesting biological activities. Reported herein are the results of each individual qHTS and their corresponding assay protocol. Human ATAD5 is a biomarker for identifying gentoxic compounds because ATAD5 protein levels increase post-transcriptionally in response to DNA damage. A cell-based assay is used to detect DNA damage inducers and genotoxic compounds as well. The assay is based upon a luciferase reporter gene under control of ATAD5 that has been stably integrated into HEK 293T cells. Luminescence intensity is proportional to ATAD5 expression. National Center for Advancing Translational Sciences (NCATS), Rockville, MD National Institute of Health (NIH), Bethesda, Maryland
ATAD5 Agonist assay protocol: 1. In a 1536 well, tissue culture treated white solid bottom plates (Greiner Bio-One North America), 5 uL of HEK293T-ATAD5 cell solution (2000 cells / well) was dispensed using the Multidrop Combi dispenser (Thermo Fisher Scientific). 2. The assay plates were incubated for 5hr at 37C, 5% CO2 to allow the cells to acclimate and attach. 3. Compounds were pin transferred (~23 nL volume) to the assay plates via Wako Pin-tool (Wako Automation, Richmond VA) equipped with a 1536 pin head. The compounds were transferred to columns 5-48 resulting in a final concentration ranging from 0.16 nM to 103 uM. DMSO was pin transferred to columns 1-4 as controls. The compound / control transfer was followed by the addition of either 1 uL of culture medium (columns 1 and 3) or 10 uM final concentration of 5-Fluorouridine (5-FUrd; column 2, 4-48), a known stabilizer of ATAD5. 4. The assay plates were further incubated in the dark at 37C, 5% CO2 for 16hr. 5. To measure cell viability, 1uL of CellTiter-Fluor (Promega) reagent was then added to the assay plates (column 1-48, rows 1-32). The assay plates were incubated in the dark for 1hr at 37C, 5% CO2. 6. A first readout of fluorescence signal was acquired via the ViewLux (PerkinElmer) plate reader using filter sets for AFC (380-400nmEx/505Em) and 1 second exposure setting. 7. To measure ATAD5 activation, 4uL of Amplite Luciferase reagent (AAT Bioquest) was then added to the assay plates (column 1-48, rows 1-32). The assay plates were further incubated in the dark at room temperature for 30min. 8.#A second readout of luminescence signal was acquired via the ViewLux plate reader using a clear emission filter, 10 second exposure setting.
% is set by controls: 0 for no effect and ±100 for the full control effect; potency is the fitted concentration of half-maximal effect.

Structure (SMILES) | activity change, negative = inhibition | Potency
CC=C1CN(C=O)[C@H]2C[C@@H]1[C@@H](C(=O)OC)[C@@]13CCOC21Nc1ccccc13 (some centres not stated) | -14.4% (inactive) | –
CN(C)Cc1c[nH]c2ccccc12 | -2.18% (inactive) | –
COC(=O)C1=C2Nc3ccccc3[C@@]23CCN2CC(C(C)=O)C1C[C@H]23 (some centres not stated) | -0.819% (inactive) | –
CNCCc1ccc(O)cc1 | -13.3% (inactive) | –
CCC(=O)CCCCC[C@@H]1NC(=O)[C@H]2CCCCN2C(=O)[C@H]([C@@H](C)CC)NC(=O)[C@H](Cc2cn(OC)c3ccccc23)NC1=O | 71.9% (inactive) | –
CC[C@@H]1CN2CC[C@@]3(O)C(=Nc4cccc(OC)c43)[C@@H]2C[C@@H]1/C(=C\OC)C(=O)OC | -7.57% (inactive) | –
C=C1[C@@H](C)[C@H]2[C@H](Cc3ccccc3)NC(=O)[C@]23OC(=O)/C=C/[C@H](O)CCC[C@@H](C)C/C=C/[C@H]3[C@@H]1O | -15.3% (inactive) | –
CCCC[C@@H]1CC[C@H]2CCCC(CCC)N12 (some centres not stated) | -6.27% (inactive) | –
COc1ccc(C23Oc4cc(OC)cc(OC)c4[C@](O)([C@H](c4ccccc4)C2C(=O)NCCCCNC(=O)c2ccccc2)[C@@H]3O)cc1 (some centres not stated) | 0% (inactive) | –
CCC[C@H]1CC[C@H]2[C@H](C)CCC[C@H]2N1 | 58.8% (inactive) | –
CO[C@@H](/C=C/CC/C=C/C(=O)O)[C@@H](O)[C@H](C)[C@@H](O)/C(C)=C/[C@H](C)C(=O)CCCC1CC(=O)NC(=O)C1 | -0.592% (inactive) | –
CO[C@@H](/C=C/CC/C=C/C(=O)O)[C@@H](O)[C@H](C)/C=C(\C)[C@@H](O)[C@H](C)C(=O)CCCC1CC(=O)NC(=O)C1 | 82.3% (inactive) | –
CCN1C[C@]2(C)CC[C@@H](O)[C@]34C1[C@H](C[C@H]23)C12CCC(CC14)[C@](O)(CO)[C@H]2O (some centres not stated) | 10.4% (inactive) | –
CC1=CC(=O)C2=C(C)C[C@H](O)[C@@H]3[C@H](OC(=O)[C@@H]3C)[C@@H]12 | 85.6% (inactive) | –
c1ccc2c3c([nH]c2c1)CNCC3 | -10.5% (inactive) | –
CO[C@H](c1ccccc1)[C@H]1NC(=O)C(C)NC(=O)C(C[C@@H](C)CO)N(C)C(=O)[C@@H](C(O)c2cn(C(C)(C)C3CO3)c3ccccc23)NC(=O)C(C(C)C=C(C)C)NC(=O)C(CC(C)C)N(C)C(=O)C(C(C)C)NC1=O (some centres not stated) | -17.7% [at 27.5 µM] (inactive) | –
C[C@]12CC(O)C3[C@@H](CCC4C[C@@H](O)CC[C@@]43CO)[C@@]1(O)CCC2C1=CC(=O)OC1 (some centres not stated) | -1.94% (inactive) | –
CCN1C[C@]2(C)CC[C@H](O)[C@]34C1C(C[C@H]23)[C@@]12CC[C@H](CC14)[C@](O)(COC(=O)c1ccc(OC)c(OC)c1)[C@H]2O (some centres not stated) | -4.32% (inactive) | –
CNCCc1c[nH]c2ccccc12 | -8.29% (inactive) | –
C/C=C1/CN2CC[C@]34C(=Nc5ccccc53)[C@@H]2C[C@@H]1[C@H]4C(=O)OC | 1.08% [at 91.4 µM] (inactive) | –
CNCCc1ccccc1 | -8.8% (inactive) | –
CC[N@@+]1([O-])C[C@]2(C)CC[C@@H](O)[C@@]34C5C[C@H]6CC[C@@]5(C(C[C@H]23)C41)[C@H](O)[C@@]6(O)CO (some centres not stated) | 10.8% (inactive) | –
CC(=O)N[C@H]1CCN2CCC[C@H]12 | -11% [at 103 µM] (inactive) | –
CC1=CC2CC[C@@H]3[C@@H](C)C[C@H](C)[C@@H](C1)N23 (some centres not stated) | 6.33% (inactive) | –
COc1ccc2c(c1)[nH]c1c(C)nccc12 | – | 2.41 µM (active)
NCCc1ccccc1 | 2.58% (inactive) | –
COc1ccc2c3c([nH]c2c1)C(C)=NCC3 | – | 16.6 µM (active)
